Experimental findings from PubChem BioAssay AID743433 (Vanderbilt Specialized Chemistry Center, 2014) are described below.

The assay deals with Metabotropic glutamate receptor 2 (Homo sapiens) (UniProt Q14416). Nature of the assay: mGlu2 agonist response modulation at 10 µM, profiling panel, selectivity assay for mGlu8/mGlu7 PAM project, cell-based, GIRK thallium flux, agonist curve fold shift (AID 743433). The note with it: mGlu2/GIRK cells, agonist CRC shift, agonist EC50 fold shift.
Metabotropic glutamate receptor 2 (Homo sapiens), sequence (Q14416 whole entry, looked up): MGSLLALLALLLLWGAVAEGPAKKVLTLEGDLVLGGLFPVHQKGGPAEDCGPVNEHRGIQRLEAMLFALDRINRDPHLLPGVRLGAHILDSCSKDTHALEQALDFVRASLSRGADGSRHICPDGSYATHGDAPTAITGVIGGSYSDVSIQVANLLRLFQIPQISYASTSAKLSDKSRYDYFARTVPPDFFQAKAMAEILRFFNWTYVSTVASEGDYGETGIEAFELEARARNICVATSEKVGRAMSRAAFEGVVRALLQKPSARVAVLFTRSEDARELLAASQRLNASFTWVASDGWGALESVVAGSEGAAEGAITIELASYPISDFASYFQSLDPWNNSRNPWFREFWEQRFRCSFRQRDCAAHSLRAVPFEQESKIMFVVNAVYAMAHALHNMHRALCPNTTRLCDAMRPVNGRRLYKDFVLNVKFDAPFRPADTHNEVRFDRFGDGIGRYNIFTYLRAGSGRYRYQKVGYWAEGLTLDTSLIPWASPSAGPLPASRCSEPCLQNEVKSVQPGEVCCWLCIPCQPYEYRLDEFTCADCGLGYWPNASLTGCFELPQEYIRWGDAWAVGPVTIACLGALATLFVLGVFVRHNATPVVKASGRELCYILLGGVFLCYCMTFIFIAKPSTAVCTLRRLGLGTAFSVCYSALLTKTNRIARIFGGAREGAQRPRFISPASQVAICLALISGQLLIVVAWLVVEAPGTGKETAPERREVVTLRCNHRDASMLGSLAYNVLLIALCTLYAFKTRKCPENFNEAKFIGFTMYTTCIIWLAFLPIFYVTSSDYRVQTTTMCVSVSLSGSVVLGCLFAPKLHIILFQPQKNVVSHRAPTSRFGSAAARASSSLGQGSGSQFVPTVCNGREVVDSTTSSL

Take `COC(=O)c1ccc(-n2c(C)cc(C(=O)CSc3ccc(NC(C)=O)cc3)c2C)cc1`: the fold shift amounted to 1.
